Screens from PubChem BioAssay.
Only some compounds are listed: those with a hit (about 9.3% of all), similar ones and a draw of the others.
Sm TGR inh – inhibitors of Schistosoma mansoni thioredoxin glutathione reductase | Q962Y6 | purified TGR, DTNB reduction, TNB absorbance 405 nm | Potency, µM (highest dose often 114 µM), inactives show at the highest dose activity change, negative = inhibition, most hits filed as inhibitors | 360,000 compounds, 3% hits | AID 485364; also: potency is read from the fitted curve at half-maximal effect; nearly all actives have a fitted effect of over 60% in size
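TGR 20 nM + NADPH 100 uM (dispensed conc.), cpd preinc 15 min RT; start with NADPH (500 uM addition) then DTNB (15 mM addition). Kinetic TNB absorbance, 405 nm filter. Four-parameter Hill fit across titration.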
HCMV antiviral – blocks human cytomegalovirus replication | 410,000 compounds, 4.5% hits | AID 1259415 | activity change, negative = inhibition, % at 57.5 µM | HFF cells, HCMV-luciferase reporter, 72 h; hits give low values; in the data active = activity change below about -60%; inconclusive = no clear call, values can overlap the other calls; inactive = above about -39%
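Compounds were evaluated in HFFs infected with an HCMV luciferase reporter virus (MOI 1 PFU/cell). Luciferase in lysates collected 72 h post infection served as the replication measure.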
HCV inhibitor – HCV inhibition | 340,000 compounds, 3.4% hits | Huh7.5.1 HCVcc-Cre infection, luciferase reporter, 44 h | AID 651820 | Potency, µM (highest dose often 41.8 µM), without a hit: at the top dose activity change, negative = inhibition, actives largely listed as inhibitors; also: potency is read from the fitted curve at half-maximal effect
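Whole-lifecycle infectious HCVcc-Cre system; cells 1,000/well, compound then virus (~0.5 moi) added 4 h after plating, 44 h culture. Luciferase read 15 sec following 15 min substrate incubation, room temp.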
FMDV antiviral – antivirals against foot and mouth disease virus; 410,000 compounds, 1.2% hits; FMDV antiviral cell-based qHTS; Potency, µM (highest dose often 57.9 µM), inactives show at the top dose activity change, negative = inhibition, hits mostly inhibitors; AID 1159524; calls by dose curve; tested in HEK293T cells; also: read-out not given here; potency is read from the fitted curve at half-maximal effect; nearly all actives have a fitted effect of over 45% in size
Vaccinia Venus – vaccinia inhibition (Venus reporter) | 330,000 compounds, 0.46% hits | Potency, µM (titrated, usually from 36.5 µM), for the others: top-dose activity change, negative = inhibition, most hits filed as inhibitors | Vaccinia virus Venus reporter expression, fluorescence; calls by dose curve; tested in A549 cells; also: potency is read from the fitted curve at half-maximal effect; nearly all actives have a fitted effect of over 30% in size
VACV mCherry inh – vaccinia inhibition (mCherry reporter); Potency, µM (top dose mostly 36.5 µM), without a hit: at the highest dose activity change, negative = inhibition, most hits filed as inhibitors; 310,000 compounds, 0.63% hits; Vaccinia virus mCherry reporter infection, fluorescence; AID 720579; calls by dose curve; tested in A549 cells; also: potency is read from the fitted curve at half-maximal effect; nearly all actives have a fitted effect of over 35% in size
Active calls of the source: *; i = inactive; ? = inconclusive; . = no result given; [ ] = another dose, or the depositor's remark. Unless noted, calls follow the shape of the dose curve; as a rule, active = well fitted curve in the direction sought with a large enough effect; inconclusive = small, poorly fitted or top-dose-only effect, or another doubt; inactive = no such curve, though single readings can be large; an effect the other way counts as inactive or inconclusive. % is scaled to controls: 0 for no effect and ±100 for the full control effect.

SMILES | Sm TGR inh | HCMV antiviral | HCV inhibitor | FMDV antiviral | Vaccinia Venus | VACV mCherry inh
COc1cc(Cl)c(NC2=CC(=O)C(=O)c3ccccc32)c(OC)c1 | ? | -97* | 16µM* | ? | . | .
Cc1ccc(N/C(N)=N/c2nc(CSc3ccccn3)cc(=O)[nH]2)c(C)c1 | 0% | -69* | ? | ? | -14% | i
COc1ccc(OCC(O)Cn2c(=N)n(Cc3ccccc3)c3ccccc32)cc1 (stereo not given) | 10% | -38 | 10µM* | ? | . | .
Cc1c(C(=O)N(C)C(C)C)sc2ncnc(NCCCN3CCOCC3)c12 | . | . | . | -15% | -4% | -16%
Cc1ccccc1OCCn1cc(/C(N)=N/O)c2ccccc21 | -5% | -14 | ? | 28µM* | ? | ?
CC(C)Cn1c(N)c(C(=O)NCC2CCCO2)c2nc3ccccc3nc21 (stereo not given) | -4% | -20 | ? | ? | 10µM* | 10µM*
COC(=O)C1=C(C(=O)OC)C2(OC1c1cccc(F)c1)C(=O)c1ccccc1C2=O (stereo not given) | -30% | 22 | 9% | 17% | -10% | i
COc1cc(C(=O)Nc2ccc(Cl)c([N+](=O)[O-])c2)cc(OC)c1OC | -3% | 2 | ? | -11% | ? | ?
COc1ccccc1NC(=S)NC1CC2CCC1C2 (stereo not given) | -13% | ? | -7% | 54% | . | .
CSCCC(NS(=O)(=O)c1ccc(C)c(C(=O)O)c1)C(=O)O (stereo not given) | -5% | -64* | 2% | 0% | -8% | 0%
Cc1ccc(NCCC(=O)c2ccccc2)cc1Cl | -34% | 19 | -12% | 82% | 0% | -3%
COc1cc(SC)ccc1C(=O)Nc1cccc(C)n1 | -5%[57.1 µM] | 30 | 13µM* | -27% | -18% | i
Fc1cccc(Cc2c(-c3ccco3)nc3ccc(Br)cn23)c1 | . | 57 | . | 35µM* | 2% | 5%
COc1ccc(-c2noc(N3CCC(C(=O)NCCCN4CC(C)CC(C)C4)CC3)n2)cc1 (stereo not given) | 0% | -25 | ? | -15% | . | .
CCn1nc(C)c(/C=N/NC(=S)Nc2ccc(Cl)cc2Cl)c1C | 0% | -103* | ? | 10% | -14% | -22%
COc1ccc(-c2csc(NC(=O)CN3C(=O)C4CC=CCC4C3=O)n2)cc1 (stereo not given) | 5% | -15 | ? | -18% | . | .
Cc1nc2ccccc2n1CC(O)COCC1CC=CCC1 (stereo not given) | 3% | -81* | 11µM* | ? | ? | .
CCOC(=O)C1CCN(c2nc3ccccc3nc2C(C#N)C(=O)NCCc2ccccc2)CC1 (stereo not given) | -4% | . | . | . | . | .
CCC(C(=O)NCCCN1CC(C)CC(C)C1)n1nc(C)c2sc3ccccc3c2c1=O (stereo not given) | 3% | -73* | -13% | 0% | . | .
COc1ccc(C(=O)N/N=C(\C)c2cccc(NC(=O)c3ccc(F)cc3)c2)c(OC)c1 | -11% | -61* | ? | 23% | ? | ?
CC(=O)N1CCC(N(Cc2ccco2)C(=O)Nc2ccc(C)c(Cl)c2)CC1 | 6% | 3 | . | -18% | -7% | 8%
COc1cccc(OCCCCN2CC(C)OC(C)C2)c1 (stereo not given) | -18% | 60 | 17% | -13% | -20% | -15%
CC(C)[C@H](NC(=O)c1cc2cc(Cl)ccc2n1C)C(=O)N1CCC(C(=O)O)CC1 | -6% | -33 | 1% | -11% | 0% | i
COc1ccc(O[C@H]2C=C[C@@H](c3ccccc3)O[C@@H]2COC(=O)CC/C(C)=N/O[C@@H](C)CN2CCCCc3nc(C)c(C)cc32)cc1 | -26% | . | -6%[8.37 µM] | . | . | .
